Measurements published in PubChem BioAssay (NCATS).
Inconclusive results are not listed. Active and inactive are the calls of the source. Unless noted, calls follow the shape of the full dose curve.

Experiments:
[1] = Primary qHTS for inhibitors of SARS-S pseudo-typed particle cell entry (AID 1479145); conditions: outcome: dose series up to 57.1 µM unless noted; also: nearly all actives have a fitted effect of over 45% in size
[2] = Primary qHTS for Huh7 cytotoxicity: counterscreen for inhibitors of MERS-S pseudotyped particle cell entry (AID 1479147); conditions: outcome: dose series up to 57.1 µM unless noted
[3] = Primary qHTS for inhibitors of MERS-S pseudo-typed particle cell entry (AID 1479149); conditions: outcome: dose series up to 57.1 µM unless noted; also: nearly all actives have a fitted effect of over 60% in size
[4] = Primary qHTS for Vero E6 cytotoxicity: counterscreen for inhibitors of SARS-S pseudo-typed particle cell entry (AID 1479150); conditions: outcome: dose series up to 57.1 µM unless noted
[5] = Cytotoxicity counterscreen for inhibitors of SARS-CoV-2 cell entry (AID 1645845); conditions: outcome: dose series up to 57.1 µM unless noted; also: nearly all actives have a fitted effect of over 50% in size
Summary of the method: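 After a 15 min room-temperature ATPLite 1step step, luminescence reflected ATP remaining in HEK293-ACE2 cells exposed to compound for 1 h plus 48 h at 37 C, with percent activity set by cell and no-cell controls.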

[6] = Confirmatory qHTS to identify inhibitors of SARS-CoV-2 cell entry (AID 1645844); also: nearly all actives have a fitted effect of over 45% in size; also: potency is read from the fitted curve at half-maximal effect
Summary of the method: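 Using stable human ACE2 Expi293F cells, compounds preincubated 1 hr before spike pseudoparticle infection; luciferase signal after 48 hr at 37C, 5% CO2, normalised to spike PP and no-fusion-protein PP wells.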

[7] = Primary qHTS to identify inhibitors of SARS-CoV-2 cell entry (AID 1645846); conditions: SARS-CoV-2 pseudovirus cell entry assay, luminescence; activity change, negative = inhibition: at 57.1 µM (top of the series) unless noted; also: nearly all actives have a fitted effect of over 45% in size
Summary of the method: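 HEK293-ACE2 (Expi293F, stable hACE2), 1500 cells/well, o/n 37C; cpd 23 nL pin, 1 h; MLV-PP w/ SARS-CoV-2-S (Wuhan-Hu-1, Δ19 C-term); 48 h 37C; Bright-Glo luminescence; normalized vs S-PP and bald PP.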

[8] = VSVG counterscreen qHTS to identify inhibitors of SARS-CoV-2 cell entry (AID 1645847); also: nearly all actives have a fitted effect of over 65% in size; also: potency is read from the fitted curve at half-maximal effect
Summary of the method: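 Expi293F/hACE2 cells, overnight plating; cpd 1 h, 37C/5% CO2; + VSV-G PP (MLV pseudotyping), 48 h; supernatant removed, Bright-Glo luciferase read. Norm: VSV-G PP and bald PP wells.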

[9] = biological target: Glutathione peroxidase 1 (Homo sapiens) (UniProt P07203); experiment: Primary qHTS Assay for Inhibitors of Recombinant Selenoprotein Glutathione Peroxidase 1 (GPX1) (AID 1845191; active = well fitted inhibition curve with a large enough effect; also: nearly all actives have a fitted effect of over 65% in size)
Summary of the method: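 GPX1 10 nM, GR 100 nM, GSH 1 mM, NADPH 0.5 mM, CHP 0.5 mM (final). 30-min cpd preincubation, RT. Ex340/Em450 read t=0, t=15 min.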

Sequence of Glutathione peroxidase 1 (Homo sapiens) (P07203 whole entry, looked up): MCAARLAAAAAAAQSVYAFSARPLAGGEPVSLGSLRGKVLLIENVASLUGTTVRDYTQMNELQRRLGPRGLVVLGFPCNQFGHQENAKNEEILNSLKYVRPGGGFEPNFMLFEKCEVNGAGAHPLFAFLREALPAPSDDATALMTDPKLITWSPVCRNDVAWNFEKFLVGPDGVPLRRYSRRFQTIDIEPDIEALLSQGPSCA

C[C@@H]1CCC[C@H](C)N1NC(=O)c1ccc(Cl)c(S(N)(=O)=O)c1
inactive: Potency [1] | Potency [2] | Potency [3] | Potency [4] | Potency [5]

Cc1cc(O)ccc1C(C)(C)C
inactive: Potency [1] | Potency [2] | Potency [3] | Potency [4] | Potency [5]

CCCCCCCCCCCCCCCCCCCCCC(=O)Nc1ccn([C@@H]2O[C@H](CO)[C@@H](O)[C@@H]2O)c(=O)n1
inactive: Potency [1] | Potency [2] | Potency [3] | Potency [4] | Potency [6] | Potency [8]
-93.7% [at 27.1 µM]: activity change, negative = inhibition [7]

CO[C@@H]1[C@H](C)OC(O[C@H]2CC(Oc3cc4cc5c(c(O)c4c(O)c3C)C(=O)[C@@H](OC3C[C@@H](OC4C[C@H](OC6C[C@](C)(O)[C@@H](OC(C)=O)[C@H](C)O6)[C@@H](O)[C@H](C)O4)[C@H](O)[C@@H](C)O3)[C@H]([C@@H](OC)C(=O)[C@@H](O)[C@H](C)O)C5)O[C@@H](C)[C@H]2OC(C)=O)C[C@@H]1O (stereo not given in full)
inactive: Potency [1] | Potency [2] | Potency [3] | Potency [4] | Potency [5] | Potency [9]
active: Potency [6] 21.5 nM | Potency [8] 48.2 nM

CCCCc1cc2c(=O)c(C(=O)OC)c[nH]c2cc1OCc1ccccc1
inactive: Potency [1] | Potency [2] | Potency [3] | Potency [4] | Potency [5]

CC(C)C[C@H](NC(=O)[C@@H](Cc1c[nH]c2ccccc12)NC(=O)[C@H](Cc1ccc(O)cc1)NC(=O)[C@H](CO)NC(=O)[C@H](Cc1c[nH]c2ccccc12)NC(=O)[C@H](Cc1cnc[nH]1)NC(=O)[C@@H]1CCC(=O)N1)C(=O)N[C@@H](CCCN=C(N)N)C(=O)N1CCC[C@H]1C(=O)NCC(N)=O
inactive: Potency [1] | Potency [2] | Potency [3] | Potency [4] | Potency [5]
